Measured values reported in the supplement of paper PMC11732987, “Enantioselective OTUD7B fragment discovery through chemoproteomics screening and high-throughput optimisation” (Communications Chemistry, 2025).

Tests used:
Test in all cases: log2 ratio of Biotin-Ahx-Ub-VS probe labelling (fragment/DMSO); higher = less target engagement (more negative = stronger competition), active = hit call of the paper (q ≤ 0.05, log2 ratio ≤ -1)
Conditions in all cases: compound concentration: 200 uM; treatment time: 3 h
USP19 = target: T1, USP19 (UniProt O94966)
T1 sequence (whole entry): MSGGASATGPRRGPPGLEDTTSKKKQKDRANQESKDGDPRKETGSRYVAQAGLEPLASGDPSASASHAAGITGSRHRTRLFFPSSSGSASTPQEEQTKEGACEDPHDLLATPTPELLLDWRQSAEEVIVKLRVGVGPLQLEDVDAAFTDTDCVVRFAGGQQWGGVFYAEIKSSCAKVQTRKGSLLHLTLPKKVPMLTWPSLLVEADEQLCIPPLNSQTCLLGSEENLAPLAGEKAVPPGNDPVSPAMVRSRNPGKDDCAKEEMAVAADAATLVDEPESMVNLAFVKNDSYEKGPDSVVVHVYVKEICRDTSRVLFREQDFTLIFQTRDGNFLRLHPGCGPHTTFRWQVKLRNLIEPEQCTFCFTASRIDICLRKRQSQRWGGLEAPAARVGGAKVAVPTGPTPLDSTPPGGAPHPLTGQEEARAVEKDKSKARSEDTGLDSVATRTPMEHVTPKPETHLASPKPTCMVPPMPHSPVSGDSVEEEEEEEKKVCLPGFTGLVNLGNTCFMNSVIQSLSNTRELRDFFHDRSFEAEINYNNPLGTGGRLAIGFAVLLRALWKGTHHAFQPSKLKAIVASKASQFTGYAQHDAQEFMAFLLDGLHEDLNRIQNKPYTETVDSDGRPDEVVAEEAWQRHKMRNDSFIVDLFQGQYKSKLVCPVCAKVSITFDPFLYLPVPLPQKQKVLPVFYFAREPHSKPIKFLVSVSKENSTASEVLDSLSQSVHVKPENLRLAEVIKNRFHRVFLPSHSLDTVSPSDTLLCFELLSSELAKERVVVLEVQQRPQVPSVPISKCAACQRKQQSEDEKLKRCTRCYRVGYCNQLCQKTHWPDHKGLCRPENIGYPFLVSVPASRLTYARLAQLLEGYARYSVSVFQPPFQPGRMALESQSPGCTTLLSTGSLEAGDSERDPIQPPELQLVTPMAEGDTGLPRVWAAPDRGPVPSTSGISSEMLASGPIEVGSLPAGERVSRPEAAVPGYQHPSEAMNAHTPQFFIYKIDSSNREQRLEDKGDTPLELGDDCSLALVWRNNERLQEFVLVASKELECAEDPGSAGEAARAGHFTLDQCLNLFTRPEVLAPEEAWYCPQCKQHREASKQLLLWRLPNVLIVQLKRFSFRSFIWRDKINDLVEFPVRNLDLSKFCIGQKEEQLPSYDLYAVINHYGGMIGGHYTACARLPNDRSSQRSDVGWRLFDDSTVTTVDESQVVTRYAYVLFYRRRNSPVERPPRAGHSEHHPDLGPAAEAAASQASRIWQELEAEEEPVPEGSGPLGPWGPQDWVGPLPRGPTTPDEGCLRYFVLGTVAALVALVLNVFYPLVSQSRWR
How it was run: (§1)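 Each value is an average log2 ratio of fragment to vehicle, tested by unpaired t-test. The underlying Spectronaut label-free quantities were global-median-normalised, and only proteins with ≥2 unique peptides were included. Triplicate HEK293T lysate samples (495 µg) were exposed to fragment at 200 µM or vehicle for 3 h, then to Biotin-Ahx-Ub-VS at 0.5 µM final for 1 h, before NeutrAvidin enrichment of labelled DUBs, LysC and trypsin digestion, and diaPASEF LC-MS/MS.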

USP24 = USP24 (UniProt Q9UPU5)
How it was run: as §1

USP25 = target: T2, USP25 (UniProt Q9UHP3)
T2 sequence (whole entry): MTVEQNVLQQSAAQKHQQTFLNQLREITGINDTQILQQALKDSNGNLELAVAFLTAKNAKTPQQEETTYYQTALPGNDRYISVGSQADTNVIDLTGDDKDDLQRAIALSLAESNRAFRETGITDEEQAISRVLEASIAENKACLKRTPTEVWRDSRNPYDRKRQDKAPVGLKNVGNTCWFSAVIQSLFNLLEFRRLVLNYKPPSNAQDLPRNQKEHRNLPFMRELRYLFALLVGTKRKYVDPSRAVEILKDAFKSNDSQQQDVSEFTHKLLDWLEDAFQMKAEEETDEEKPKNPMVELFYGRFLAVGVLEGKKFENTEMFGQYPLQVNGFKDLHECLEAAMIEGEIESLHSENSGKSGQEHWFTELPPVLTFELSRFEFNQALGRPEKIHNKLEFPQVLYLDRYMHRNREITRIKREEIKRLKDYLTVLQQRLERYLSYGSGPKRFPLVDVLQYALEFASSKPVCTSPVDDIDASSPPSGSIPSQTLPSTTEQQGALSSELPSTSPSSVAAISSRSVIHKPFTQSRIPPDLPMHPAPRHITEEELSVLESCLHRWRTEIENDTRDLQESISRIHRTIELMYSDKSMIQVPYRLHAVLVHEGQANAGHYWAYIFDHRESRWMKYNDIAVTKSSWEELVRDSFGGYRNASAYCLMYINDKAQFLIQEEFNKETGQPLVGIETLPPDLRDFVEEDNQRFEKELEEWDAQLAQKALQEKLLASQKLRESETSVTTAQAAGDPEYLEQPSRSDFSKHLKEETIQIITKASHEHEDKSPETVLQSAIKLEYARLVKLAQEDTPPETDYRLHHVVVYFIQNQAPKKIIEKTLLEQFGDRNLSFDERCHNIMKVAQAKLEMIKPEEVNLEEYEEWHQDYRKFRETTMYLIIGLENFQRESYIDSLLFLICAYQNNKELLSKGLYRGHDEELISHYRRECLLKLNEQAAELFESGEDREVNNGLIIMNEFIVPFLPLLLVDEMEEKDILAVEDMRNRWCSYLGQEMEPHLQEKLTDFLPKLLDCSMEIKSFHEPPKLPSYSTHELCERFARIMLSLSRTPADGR
How it was run: as §1

USP28 = target: T3, USP28 (UniProt Q96RU2)
T3 sequence (whole entry): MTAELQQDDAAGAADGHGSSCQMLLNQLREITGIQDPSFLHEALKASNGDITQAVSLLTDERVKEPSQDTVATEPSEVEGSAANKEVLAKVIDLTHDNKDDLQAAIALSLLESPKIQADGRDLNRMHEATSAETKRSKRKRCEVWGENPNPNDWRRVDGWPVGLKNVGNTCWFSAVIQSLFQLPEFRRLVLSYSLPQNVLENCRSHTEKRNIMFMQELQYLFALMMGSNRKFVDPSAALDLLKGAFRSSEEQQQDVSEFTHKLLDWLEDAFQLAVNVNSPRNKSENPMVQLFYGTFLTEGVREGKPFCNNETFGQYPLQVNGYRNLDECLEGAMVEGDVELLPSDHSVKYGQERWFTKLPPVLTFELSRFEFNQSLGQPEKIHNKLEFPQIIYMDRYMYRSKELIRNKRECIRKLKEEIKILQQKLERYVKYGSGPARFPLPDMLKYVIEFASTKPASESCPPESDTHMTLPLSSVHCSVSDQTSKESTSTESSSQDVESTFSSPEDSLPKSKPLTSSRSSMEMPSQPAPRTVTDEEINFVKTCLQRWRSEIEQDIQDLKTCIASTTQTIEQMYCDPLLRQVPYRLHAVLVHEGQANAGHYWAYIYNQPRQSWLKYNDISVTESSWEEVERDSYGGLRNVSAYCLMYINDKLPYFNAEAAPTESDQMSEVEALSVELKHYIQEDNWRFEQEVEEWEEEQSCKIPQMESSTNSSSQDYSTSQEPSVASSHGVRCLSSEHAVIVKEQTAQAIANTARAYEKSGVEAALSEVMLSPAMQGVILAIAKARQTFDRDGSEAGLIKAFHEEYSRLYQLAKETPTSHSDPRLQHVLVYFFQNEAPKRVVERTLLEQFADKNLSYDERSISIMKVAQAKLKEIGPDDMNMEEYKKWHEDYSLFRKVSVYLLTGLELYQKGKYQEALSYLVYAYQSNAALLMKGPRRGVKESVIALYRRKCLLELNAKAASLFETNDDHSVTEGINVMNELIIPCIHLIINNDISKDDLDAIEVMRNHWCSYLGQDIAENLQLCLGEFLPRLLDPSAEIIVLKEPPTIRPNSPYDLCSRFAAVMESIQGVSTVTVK
How it was run: as §1

Measured: log2 ratio of Biotin-Ahx-Ub-VS probe labelling

Sequence of USP24 (Q9UPU5 whole entry): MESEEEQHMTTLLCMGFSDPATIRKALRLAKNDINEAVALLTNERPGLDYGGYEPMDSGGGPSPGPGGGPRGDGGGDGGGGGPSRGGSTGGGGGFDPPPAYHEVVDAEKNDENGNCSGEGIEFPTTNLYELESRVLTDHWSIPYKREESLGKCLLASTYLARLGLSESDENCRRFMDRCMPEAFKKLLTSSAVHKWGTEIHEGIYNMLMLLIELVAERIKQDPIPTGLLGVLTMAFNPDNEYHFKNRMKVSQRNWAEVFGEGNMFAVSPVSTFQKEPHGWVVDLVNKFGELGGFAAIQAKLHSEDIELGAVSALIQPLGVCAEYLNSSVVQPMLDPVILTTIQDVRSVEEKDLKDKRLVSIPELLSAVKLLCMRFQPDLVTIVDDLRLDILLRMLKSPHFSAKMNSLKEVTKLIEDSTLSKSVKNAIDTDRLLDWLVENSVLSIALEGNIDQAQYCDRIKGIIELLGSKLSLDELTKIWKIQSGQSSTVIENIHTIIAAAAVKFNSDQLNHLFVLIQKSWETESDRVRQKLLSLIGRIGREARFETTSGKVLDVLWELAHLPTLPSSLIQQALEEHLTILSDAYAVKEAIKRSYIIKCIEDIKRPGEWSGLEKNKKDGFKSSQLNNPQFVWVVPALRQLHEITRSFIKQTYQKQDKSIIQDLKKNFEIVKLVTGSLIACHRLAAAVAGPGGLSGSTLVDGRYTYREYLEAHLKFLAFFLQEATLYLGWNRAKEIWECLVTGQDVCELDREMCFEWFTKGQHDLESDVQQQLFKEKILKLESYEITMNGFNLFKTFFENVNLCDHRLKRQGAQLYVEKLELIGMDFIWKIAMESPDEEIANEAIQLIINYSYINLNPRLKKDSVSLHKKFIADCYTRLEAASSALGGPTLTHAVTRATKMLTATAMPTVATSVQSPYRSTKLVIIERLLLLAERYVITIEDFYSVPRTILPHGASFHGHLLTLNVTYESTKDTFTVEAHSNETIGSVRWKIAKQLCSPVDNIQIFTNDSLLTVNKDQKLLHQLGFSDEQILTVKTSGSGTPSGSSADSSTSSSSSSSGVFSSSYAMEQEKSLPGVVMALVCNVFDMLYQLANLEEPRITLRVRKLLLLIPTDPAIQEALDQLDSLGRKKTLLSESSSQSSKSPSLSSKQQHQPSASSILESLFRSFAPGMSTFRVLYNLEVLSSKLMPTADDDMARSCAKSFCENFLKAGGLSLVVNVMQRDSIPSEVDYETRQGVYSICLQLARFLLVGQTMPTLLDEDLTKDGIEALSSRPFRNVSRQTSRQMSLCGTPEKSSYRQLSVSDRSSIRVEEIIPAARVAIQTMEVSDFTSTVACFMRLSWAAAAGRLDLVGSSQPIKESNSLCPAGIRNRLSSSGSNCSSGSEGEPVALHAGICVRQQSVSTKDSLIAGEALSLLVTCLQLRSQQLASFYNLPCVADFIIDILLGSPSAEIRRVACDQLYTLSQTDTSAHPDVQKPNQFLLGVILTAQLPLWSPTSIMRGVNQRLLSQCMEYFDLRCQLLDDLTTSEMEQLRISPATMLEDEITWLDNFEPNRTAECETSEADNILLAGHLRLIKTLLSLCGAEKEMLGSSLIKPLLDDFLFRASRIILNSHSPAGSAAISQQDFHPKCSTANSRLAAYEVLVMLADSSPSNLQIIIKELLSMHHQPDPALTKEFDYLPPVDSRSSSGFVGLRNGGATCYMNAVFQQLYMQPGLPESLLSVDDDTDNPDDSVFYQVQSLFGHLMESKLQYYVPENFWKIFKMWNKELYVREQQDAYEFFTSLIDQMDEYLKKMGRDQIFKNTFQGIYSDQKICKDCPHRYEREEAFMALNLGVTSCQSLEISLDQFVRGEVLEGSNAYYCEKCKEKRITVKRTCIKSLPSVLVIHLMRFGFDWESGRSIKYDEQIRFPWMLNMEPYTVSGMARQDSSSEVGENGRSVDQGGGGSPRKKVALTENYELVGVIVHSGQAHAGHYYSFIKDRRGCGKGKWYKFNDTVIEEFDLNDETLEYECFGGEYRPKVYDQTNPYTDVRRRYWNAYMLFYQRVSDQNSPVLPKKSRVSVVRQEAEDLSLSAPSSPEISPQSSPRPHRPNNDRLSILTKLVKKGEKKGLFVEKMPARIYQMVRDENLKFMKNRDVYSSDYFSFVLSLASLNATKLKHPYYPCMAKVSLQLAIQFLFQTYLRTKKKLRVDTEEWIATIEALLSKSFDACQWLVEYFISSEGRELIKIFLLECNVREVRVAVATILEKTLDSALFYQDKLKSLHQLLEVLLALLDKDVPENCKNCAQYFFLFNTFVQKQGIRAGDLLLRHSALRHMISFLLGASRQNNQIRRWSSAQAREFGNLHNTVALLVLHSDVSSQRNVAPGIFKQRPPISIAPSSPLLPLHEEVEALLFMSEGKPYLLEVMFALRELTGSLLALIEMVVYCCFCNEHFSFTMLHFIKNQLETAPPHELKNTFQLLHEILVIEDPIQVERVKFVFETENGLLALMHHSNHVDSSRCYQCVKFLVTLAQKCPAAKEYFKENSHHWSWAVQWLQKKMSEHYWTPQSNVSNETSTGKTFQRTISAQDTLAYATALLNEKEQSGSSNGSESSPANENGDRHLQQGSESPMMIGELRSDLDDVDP

CC1CCc2onc(CNC(=O)CCl)c2C1 (centres undefined)
inactive: USP19 0.0516 | USP24 0.0469 | USP25 0.00198 | USP28 -0.19
